The values below come from PubChem BioAssay (NCI).

Among the test systems are NCI-H226 lung; NCI-H322M lung; HOP-62 NSCLC; NCI-H460 lung; HOP-92 NSCLC; NCI-H522 lung; A549/ATCC NSCLC; 786-0 renal; COLO 205 colon; DU-145 prostate; K-562 leukemia; MALME-3M melanoma; MDA-MB-231 breast; SF-268 CNS; SF-295 CNS; SF-539 CNS; UACC-257 melanoma; M14 melanoma; RXF 393 renal.
Holding throughout (experiment): NCI-60 one-dose screen, 48 h (100 = growth as untreated, 0 = no growth, -100 = all killed)
Common to all, as to settings: 10 µM unless noted

Molecules are shown by their SMILES. About 83,000 compounds went through this panel and 20% of them were active in at least one assay; those are over-represented in the sample as a whole.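 Note: values are percent growth. 100 is the growth of untreated cells, values between 100 and 0 indicate rising inhibition; between -100 and 0 indicates cell death.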 Values without a mark were called inactive. Active and inactive are the calls of the source. How the source made its calls: active means growth percent below 10; inactive means the rest.

As for `O=c1[nH]nc(-c2ccc(Br)cc2)cc1Cc1ccc(O)cc1`, the growth with NCI-H226 lung is 85.6%; in the assay with NCI-H322M lung it was 126%; in the assay with HOP-62 NSCLC, 109%; with NCI-H460 lung, 103%; in the assay with HOP-92 NSCLC it was 51.8%; in the assay with NCI-H522 lung, 89.5%. Besides, the growth is 56.7% in the assay with A549/ATCC NSCLC; 103% with 786-0 renal; 98.8% in the assay on COLO 205 colon; 91.5% in the assay on DU-145 prostate; 81.5% with K-562 leukemia; 106% in the assay on MALME-3M melanoma. In addition, the growth in the assay with MDA-MB-231 breast was 87.6%; with SF-268 CNS, 89.8%; in the assay on SF-295 CNS it was 107%; with SF-539 CNS, 102%; with UACC-257 melanoma it was 106%; in the assay on M14 melanoma it was 107%.
In the case of `Brc1ccc(C2CC(c3cccc(Nc4ccncc4)c3)=NN2c2ccccc2)cc1` (stereo not drawn), the growth with NCI-H226 lung was 95%; with NCI-H322M lung, 87.3%; with HOP-62 NSCLC, 77.2%; with NCI-H460 lung it was 0.717% (active); with HOP-92 NSCLC, 62.5%; with NCI-H522 lung, 87.4%. Moreover, the growth was 54.7% with A549/ATCC NSCLC; 90.2% with 786-0 renal; 0.175% (active) in the assay with COLO 205 colon; 88.7% with DU-145 prostate; 4.05% (active) in the assay on K-562 leukemia; 66.7% in the assay on MALME-3M melanoma. Further, the growth is 84.4% in the assay on MDA-MB-231 breast; 103% with SF-268 CNS; 89% in the assay with SF-295 CNS; 84.4% in the assay with SF-539 CNS; 84% in the assay on UACC-257 melanoma.
`O=S(=O)(c1ccccc1)N1CCCc2ccccc21`: the growth was 104% with NCI-H226 lung; 99% in the assay on NCI-H322M lung; 94.2% with HOP-62 NSCLC; 107% with NCI-H460 lung; 88.5% in the assay with HOP-92 NSCLC; 82.2% in the assay on NCI-H522 lung. For the same compound, the growth is 91.4% with A549/ATCC NSCLC; 102% in the assay on 786-0 renal; 112% in the assay with COLO 205 colon; 112% in the assay on DU-145 prostate; 97% in the assay with K-562 leukemia; 93.6% with MALME-3M melanoma. The growth in the assay with MDA-MB-231 breast was 98.8%; in the assay with SF-268 CNS it was 95.5%; in the assay on SF-295 CNS it was 98.5%; in the assay on SF-539 CNS it was 102%; in the assay on UACC-257 melanoma it was 96.3%; in the assay with M14 melanoma, 102%.
For `CCOC(=O)Oc1c(OC)cc(C(=O)O[C@@H]2C[C@@H]3CN4CCc5c([nH]c6cc(OC)ccc56)[C@H]4C[C@@H]3[C@H](C(=O)OC)[C@H]2OC)cc1OC`, the growth in the assay on NCI-H226 lung is 102%; with NCI-H322M lung it was 102%; in the assay with HOP-62 NSCLC, 97.9%; with NCI-H460 lung, 40.9%; with HOP-92 NSCLC it was 19%; in the assay on NCI-H522 lung it was 73.8%. Further, the growth in the assay on A549/ATCC NSCLC was 41.8%; with 786-0 renal, 78.7%; in the assay with COLO 205 colon, 88.9%; with DU-145 prostate, 81.5%; with MALME-3M melanoma it was 58.9%; with MDA-MB-231 breast, 43.2%. Further, the growth with RXF 393 renal is 89.8%; in the assay with SF-268 CNS, 75.2%; in the assay with SF-295 CNS, 74.3%; with SF-539 CNS it was 79.9%; in the assay on UACC-257 melanoma, 94%; with M14 melanoma, 72.1%.
For `CC[C@H](C)[C@@H]1NC(=O)[C@H](Cc2ccc(O)cc2)N(C)C(=O)[C@H](Cc2ccccc2)NC(=O)CN(C)C(=O)[C@@H]2CCCN2C(=O)[C@@H](Cc2ccccc2)N(C)C(=O)[C@H](CC(C)C)NC1=O`, the growth is -8.47% (active) with NCI-H226 lung; -20.2% (active) with NCI-H322M lung; 0.573% (active) with HOP-62 NSCLC; -26.5% (active) in the assay with NCI-H460 lung; -3.08% (active) in the assay with HOP-92 NSCLC; 0.571% (active) with NCI-H522 lung. The growth in the assay on A549/ATCC NSCLC is 2.11% (active); in the assay on 786-0 renal it was 10.6%; in the assay with COLO 205 colon, -25.1% (active); in the assay on DU-145 prostate, 0.387% (active); with K-562 leukemia, 6.28% (active); in the assay on MALME-3M melanoma, -25.5% (active). For the same compound, the growth is -12.6% (active) in the assay on MDA-MB-231 breast; -5.16% (active) in the assay with SF-268 CNS; -23.5% (active) with SF-295 CNS; -24.8% (active) in the assay on SF-539 CNS; -0.97% (active) in the assay on UACC-257 melanoma; -69.4% (active) in the assay on M14 melanoma.
On to `CC(C)(C)CC(C)(C)Nc1c(-c2ccc3c(c2)OCO3)nc2cnccn12`, for which the growth was 90.1% with NCI-H226 lung; 101% with NCI-H322M lung; 97.9% in the assay on HOP-62 NSCLC; 97.2% in the assay on NCI-H460 lung; 70.3% in the assay with HOP-92 NSCLC; 74.1% in the assay with NCI-H522 lung. In addition, the growth in the assay with A549/ATCC NSCLC is 82.7%; in the assay with 786-0 renal, 67.7%; with COLO 205 colon it was 102%; in the assay with DU-145 prostate, 101%; in the assay with K-562 leukemia, 72%; in the assay on MALME-3M melanoma it was 111%. Besides, the growth is 83.9% in the assay with MDA-MB-231 breast; 84.1% with SF-268 CNS; 86.2% with SF-295 CNS; 91.5% in the assay on SF-539 CNS; 101% with UACC-257 melanoma; 45.9% with M14 melanoma.
With `CN1CCN(c2c(F)cc(NC3=C(Cl)C(=O)c4ncccc4C3=O)cc2F)CC1`, the growth was 97.1% with NCI-H226 lung; 108% with NCI-H322M lung; 111% in the assay with HOP-62 NSCLC; 107% with NCI-H460 lung; 41% in the assay with HOP-92 NSCLC; -9.58% (active) in the assay on NCI-H522 lung. The growth with A549/ATCC NSCLC was 109%; in the assay on 786-0 renal, 101%; in the assay on COLO 205 colon it was 64.7%; in the assay with DU-145 prostate, 103%; with K-562 leukemia, 2.2% (active); in the assay with MALME-3M melanoma, -6.37% (active). The growth in the assay with MDA-MB-231 breast was 84.2%; with SF-268 CNS, 93.3%; with SF-295 CNS, 117%; in the assay on SF-539 CNS it was 98.1%; with UACC-257 melanoma, 69.3%; with M14 melanoma, 76.5%.
On to `Cc1cc(Nc2cccc(C(F)(F)F)c2)n2c(nc3ccccc32)c1C#N`, for which the growth was 40.1% with NCI-H226 lung; 36.9% with NCI-H322M lung; 53.6% with HOP-62 NSCLC; 17% in the assay on NCI-H460 lung; -2.32% (active) in the assay with HOP-92 NSCLC; 20.7% with NCI-H522 lung. The growth in the assay on A549/ATCC NSCLC is 43.7%; in the assay on 786-0 renal it was 58.9%; in the assay on COLO 205 colon, 36.9%; with DU-145 prostate it was 53.9%; in the assay on K-562 leukemia it was 22.1%; with MALME-3M melanoma it was 60.6%. Moreover, the growth in the assay with MDA-MB-231 breast is 54.2%; in the assay on RXF 393 renal, 61.3%; with SF-268 CNS, 51.3%; in the assay with SF-295 CNS, 53.9%; in the assay on SF-539 CNS, 40.9%; in the assay on UACC-257 melanoma, 11.9%. In addition, the growth in the assay with M14 melanoma was 54.4%.
As to `COc1ccc(CNCCN2C(=O)c3ccc4c5c(ccc(c35)C2=O)C(=O)N(CCNCc2ccc(OC)cc2)C4=O)cc1`, the growth is -63.7% (active) with NCI-H226 lung; -74.2% (active) with NCI-H322M lung; -33.8% (active) in the assay with HOP-62 NSCLC; -78.8% (active) in the assay with NCI-H460 lung; -46.8% (active) in the assay on HOP-92 NSCLC; -80.9% (active) in the assay with NCI-H522 lung. The growth is -84.1% (active) in the assay with A549/ATCC NSCLC; -76.5% (active) in the assay with 786-0 renal; -40.9% (active) in the assay on COLO 205 colon; -90.6% (active) in the assay on DU-145 prostate; -37.8% (active) in the assay with K-562 leukemia; -76.3% (active) with MALME-3M melanoma. Besides, the growth was -16.7% (active) with MDA-MB-231 breast; -93% (active) in the assay with RXF 393 renal; -71.2% (active) with SF-268 CNS; -62.2% (active) in the assay with SF-295 CNS; -77.3% (active) in the assay on SF-539 CNS; -91% (active) with UACC-257 melanoma. Further, the growth in the assay on M14 melanoma was -72.8% (active).
